Mcl1-Bid inh = Mcl-1/Bid binding inhibitors, primary screen, biochemical, TR-FRET, 1536-well; Induced myeloid leukemia cell differentiation protein Mcl-1 (Homo sapiens), Q07820; TR-FRET Mcl-1/Bid-Dy647 peptide binding; inhibition, % at 21.7 µM; hit rate 0.97% among 220,000; AID 1021, 2008;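 active = compounds that cut the binding signal by more than half at the single screening dose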;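 also: His-tagged Mcl-1 with europium anti-His antibody binding Bid BH3 peptide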
Target sequence (Q07820 whole entry, looked up): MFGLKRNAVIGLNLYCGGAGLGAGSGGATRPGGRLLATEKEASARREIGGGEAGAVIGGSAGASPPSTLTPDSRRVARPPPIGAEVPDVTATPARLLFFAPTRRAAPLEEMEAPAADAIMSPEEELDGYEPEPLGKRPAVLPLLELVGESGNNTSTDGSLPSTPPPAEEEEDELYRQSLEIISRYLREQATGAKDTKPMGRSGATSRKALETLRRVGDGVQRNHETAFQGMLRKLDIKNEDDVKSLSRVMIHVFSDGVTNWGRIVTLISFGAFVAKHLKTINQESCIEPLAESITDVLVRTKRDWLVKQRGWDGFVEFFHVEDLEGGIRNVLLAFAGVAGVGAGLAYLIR
Mcl1-Noxa inh = Mcl-1/Noxa binding inhibitors, primary screen, biochemical, TR-FRET, 1536-well | AID 1022, 2008 | inhibition, % at 21.7 µM | TR-FRET Mcl-1/Noxa peptide binding, 2 h | hit rate 1.5% among 220,000 | Induced myeloid leukemia cell differentiation protein Mcl-1 (Homo sapiens), Q07820;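 active = compounds that cut the protein-peptide binding signal by more than 50% relative to plate controls in a single-dose test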;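 also: His-tagged Mcl-1 with rhodamine Noxa BH3 peptide and terbium anti-His antibody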
TLR4 MyD88 comp = inhibitors of TLR4-MyD88 association in cells, primary screen, cell-based, HeLa CL3-4, BLA complementation, FRET ratio | Toll-like receptor 4 (Homo sapiens) + Myeloid differentiation primary response protein … | inhibition, % at 8.4 µM | HeLa CL3-4 TLR4/MyD88 BLA complementation | hit rate 0.18% among 200,000; in the data active = inhibition above about 25%
TLR9-MyD88 block = inhibitors of TLR9-MyD88 association in cells, primary screen, cell-based, CHO, BLA complementation, fluorescence. Toll-like receptor 9 (Homo sapiens) + Myeloid differentiation primary response protein …. AID 504734, 2011. inhibition, % at 4.98 µM. CCF4 FRET ratio. hit rate 0.21% among 340,000;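 active = inhibition above the mean over all tested compounds plus 3 SD, cut at about 21% in these data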
Mcl-1 Bim block = inhibitors of Bim peptide binding to Mcl-1, primary screen, biochemical, bead-based flow cytometry, multiplex; AID 1009, 2008; inhibition, % at 10 µM; Induced myeloid leukemia cell differentiation protein Mcl-1 (Homo sapiens), Q07820; Bim peptide-Mcl-1 binding; hit rate 0.1% among 190,000; in the data active = inhibition above about 40%
NOD2-RIPK2 inh = NOD2-RIPK2 binding disruptors in cells, primary screen, fluorescence, CHO cells, BLA complementation. Receptor-interacting serine/threonine-protein kinase 2 (Homo sapiens), O43353. CCF4 ratio. inhibition, % at 4.98 µM. hit rate 0.38% among 360,000; in the data active = inhibition above about 21%
A number is an active result; n = inactive; x = no result given; ! = not active in a repeat. Hits are enriched below; roughly 1.8% of the tested compounds scored in any of these assays.

SMILES | Mcl1-Bid inh | Mcl1-Noxa inh | TLR4 MyD88 comp | TLR9-MyD88 block | Mcl-1 Bim block | NOD2-RIPK2 inh
COc1ccc(-c2ccc(/C=C3/C(=N)N4C(C)=CSC4=NC3=O)o2)c([N+](=O)[O-])c1 | n | 59 | n | n | n | n
O=[N+]([O-])c1cc(CN2CCN(c3cccc(C(F)(F)F)c3)CC2)c2cccnc2c1O | n | n | n | x | n | x
O=c1cc(-c2ccc(O)cc2)oc2c(O)c(O)c(O)c(O)c12 | n | n | x | n | x | n
O=[N+]([O-])c1ccccc1CN1CCN(Cc2ccccn2)CC1 | 59 | n | n | n | n | n
O=C(Nc1cnn(C23CC4CC(CC(C4)C2)C3)c1)c1cnn2c(C(F)(F)F)cc(-c3ccco3)nc12 | 79 | n | n | n | n | n
O=c1[nH]c(/C=C/c2ccccn2)nc2ccccc12 | x | x | x | n | x | n
O=S(=O)(c1cccs1)N1CCN(CC(O)COC2CCCc3ccccc32)CC1 (stereo not drawn) | n | n | n | n | n | n
O=[N+]([O-])c1cc(Cl)cc(/C=N/NC(=S)Nc2ccc(S(=O)(=O)N3CCOCC3)cc2)c1O | 67 | 85 | x | n | x | n
Cn1c(=O)c2c(n(C)c1=O)n(C)c(=O)n2C | x | x | x | x | x | n
COC(CNc1nc(SC)nc2sc3c(c12)CCN(C)C3)OC | x | x | x | n | x | n
CCOC(=O)c1c(C)oc2c1c(C(c1cccnc1)N1CCOCC1)c(O)c1ccccc12 (stereo not drawn) | 69 | 101 | n | n | n | n
COC(=O)C1CCN(C(=O)CN2C(=O)NC3(CCC(C)CC3)C2=O)CC1 (stereo not drawn) | x | x | x | n | x | n
COc1ccc(-c2ncc3ccccn23)cc1OC | 51 | n | n | n | n | n
O=C(O)c1ccc(-n2cccc2/C=N\NC(=O)c2cc3cc(Br)ccc3o2)cc1 | n | 92 | x | n | x | n
COc1ccc(N2CCN(C(=O)c3ccc(CSc4ccccc4)cc3)CC2)cc1 | n | 96 | n | n | n | n
CCN(C[C@H]1N[C@@](Cc2ccccc2)(C(=O)OC)[C@H]2C(=O)N(C)C(=O)[C@@H]12)C(=O)NC(C)C | x | x | x | n | x | n
O=C1S/C(=C\C=C\c2ccco2)C(=O)N1c1ccccc1 | n | n | n | n | n | n
CCN(CC)c1ccc(NC(=O)c2cccnc2)c(C)c1 | n | n | n | n | n | n
N#C/C(C(=O)c1ccccc1)=C1/SC=C(N)N1c1ccccc1 | n | 55.2 | n | x | n | x
CC(N=Cc1cccc(O)c1O)c1ccccc1 (stereo not drawn) | n | 52 | n | n | n | n
COc1ccc(NC(=O)COc2ccc3c(C)cc(=O)oc3c2)cc1S(=O)(=O)N1CCCCC1 | x | x | x | n | x | n
CCOc1cc(/C=N/Nc2nn3cnnc3c3ccccc23)ccc1O | n | 56 | x | n | x | n
CCn1cc(C(=O)Nc2ccc(-n3cnnn3)c(OC)c2)c(=O)c2ccc(C)nc21 | n | 58 | n | x | n | x
O=C(COc1ccccc1F)Nc1ccc(S(=O)(=O)N2CCCC2)cc1 | x | x | x | n | x | n
CCCN1C(=O)/C(=C\c2nc3ccccc3c(=O)[nH]2)c2ccccc21 | 51 | n | n | n | n | n
SMILES | Mcl1-Bid inh | Mcl1-Noxa inh | TLR4 MyD88 comp | TLR9-MyD88 block | Mcl-1 Bim block | NOD2-RIPK2 inh
O=c1nc(Nc2ccccc2)sc2ccc([N+](=O)[O-])cc12 | n | 54 | n | n | n | n
COc1cc(C)c(CN2CCN(CC(=O)Nc3ccccc3C(=O)NC3CC3)CC2)cc1OC | x | x | x | n | x | n
COc1ccc(C(=O)NNC(=O)CN2CCC(n3nnc4cc(C(F)(F)F)ccc43)CC2)cc1 | n | 52 | n | n | n | n
CC1(C)Cc2cccc(OCC(=O)OCC(=O)Nc3ccc(S(N)(=O)=O)cc3)c2O1 | x | x | x | n | x | n
COc1ccc(OC)c(NC(=O)CSc2ccc(-c3cccnc3)nn2)c1 | x | x | x | n | x | n
CCN1CCN(c2cc(C)c3cc(NC(=S)N4CCOCC4)ccc3n2)CC1 | n | n | n | n | n | n
CNc1ccccc(C(=O)/C=C/c2ccccc2OC)c1=O | n | 63 | n | n | n | n
Oc1ccc(/C=N/Nc2nn3cnnc3c3ccccc23)cc1 | n | 51 | x | n | x | n
CCc1nnc(NS(=O)(=O)c2ccc(NC(=S)NC(=O)c3ccccc3)cc2)s1 | n | n | n | n | n | n
Cc1ccc(-c2nnc(CN3CCCCC3C)o2)cc1 (stereo not drawn) | x | x | x | n | x | n
Cc1occc1C(=O)NNC(=S)NCc1ccccc1 | n | n | n | n | 60 | n
C#Cc1ccc([C@@H]2C=C(C(=O)N3CCN(Cc4ccc5c(c4)OCO5)CC3)O[C@H](OCCCCO)C2)cc1 | 84 | n | n | n | n | n
COC(=O)/C(C#N)=C/c1ccc(-c2ccc(S(N)(=O)=O)cc2)o1 | n | n | x | n | x | n
COC(=O)c1ccc(=O)c2nc3/c(=C/O)c(O)cc(=O)c3[nH]c12 | 75 | 98 | x | n | x | n
Nc1ccccc1C(=O)NC12CC3CC(CC(C3)C1)C2 | x | x | x | n | x | n
Cc1ccc(N(CC(=O)NC(C)C)C(=O)CCC(=O)Nc2nccs2)c(C)c1 | x | x | x | n | x | n
Nc1[nH]c(=O)ncc1F | 57.5! | n | n | n | n | n
Cc1cc(C)c(CSc2ncc(-c3ccc([N+](=O)[O-])cc3)[nH]2)c(C)c1 | n | n | n | n | n | 41.0
C=CCOC(=O)C1=C(C)N=c2s/c(=C3\C(=O)N(CC(=O)O)c4ccccc43)c(=O)n2C1c1ccc(OC)cc1 (stereo not drawn) | n | 81 | x | n | x | n
COc1ccc(CN2C(=O)c3cccnc3C2O)cc1 (stereo not drawn) | 92 | n | n | n | n | n
O=C(O)C1CCCCC1C(=O)Nc1nc(-c2ccc(Cl)s2)cs1 (stereo not drawn) | n | 71 | n | n | n | n
Cc1nn(Cc2ccccc2)c(C)c1NC(=O)CSc1nc(C2CC2)nc2c1cnn2-c1ccccc1 | 63 | n | n | n | n | n
O=C1N/C(=N/Nc2ccccc2)S/C1=C\c1ccccc1 | n | 97 | n | n | n | n
COc1cccc(CN2CCSCC2)c1 | 62.2 | n | n | n | n | n
Cc1ccc(NC(=O)CN(C)C(=O)COC(=O)CCS(=O)(=O)c2ccc(C)cc2)cc1 | x | x | x | n | x | n
c1ccc2[nH]c(CN3CCOCC3)nc2c1 | 98 | n | n | n | n | n
CCCOC(=O)C1=C(C)NC2=C(C(=O)C(C(=O)OC)C(C)C2)C1c1ccc(N(CC)CC)cc1 (stereo not drawn) | n | n | n | n | n | n
COc1ccc(CNC(=O)c2sc3nc4c(c(C(F)(F)F)c3c2N)CCC4)cc1 | n | n | n | x | n | x

Assay outcomes deposited in PubChem BioAssay by several laboratories.
